According to the antibiotic and cytotoxicity screens of Wong et al. (2023):
Screen size: about 39,000 compounds; about 3,300 (8.5%) were called active. Shown is part of a subset that was picked to be rich in actives.

system: HepG2; assay: cytotoxicity call (relative viability < 0.9); conditions: 10 µM

Row | SMILES | cytotoxicity call
1 | CC(C)NC(=O)Nc1ccc2c(c1)CC(=O)N([C@H](C)CO)C[C@@H](C)[C@H](CN(C)S(=O)(=O)c1cn(C)cn1)O2 | inactive
2 | Cn1cnc(CCNC(=O)C[C@H]2CC[C@H]3[C@@H](COC[C@@H](O)CN3C(=O)Nc3ccc(C(F)(F)F)cc3)O2)c1 | inactive
3 | C[C@H]1O[C@@H](OC[C@H]2O[C@@H](O[C@H]3CC[C@]4(C)[C@H]5CCC6=C(CC[C@@]7(C(=O)O[C@@H]8O[C@H](CO)[C@@H](O)[C@H](O)[C@H]8O[C@@H]8O[C@H](CO)[C@@H](O)[C@H](O)[C@H]8O)CCC(C)(C)C[C@@H]67)[C@]5(C)CC[C@H]4C3(C)C)[C@H](O)[C@@H](O)[C@@H]2O)[C@H](O)[C@@H](O)[C@@H]1O | inactive
4 | Cc1sc(N)nc1-c1ccccc1 | inactive
5 | C[C@H](CO)N1C[C@H](C)[C@@H](CN(C)C(=O)CCC(F)(F)F)OCCCC[C@H](C)Oc2ccc(NC(=O)C3CCCCC3)cc2C1=O | inactive
6 | C[C@@H]1CN([C@@H](C)CO)C(=O)Cc2cc(NC(=O)Nc3ccc(C(F)(F)F)cc3)ccc2O[C@@H]1CN(C)C(=O)Nc1ccc(C(F)(F)F)cc1 | active
7 | O=C(Nc1ccc(-c2nc3cc(NC(=O)c4ccccc4[N+](=O)[O-])ccc3o2)cc1)c1ccccc1[N+](=O)[O-] | active
8 | CN1CCN(C(=O)C[C@@H]2CC[C@H]3[C@@H](COC[C@@H](O)CN3C(=O)C3CC3)O2)CC1 | inactive
9 | C[C@@H]1CN([C@@H](C)CO)C(=O)c2cc(NC(=O)Cc3ccccc3)ccc2O[C@@H](C)CCCCO[C@@H]1CN(C)C(=O)NC1CCCCC1 | inactive
10 | CC1OC(OC2C(O)CC(OC3C(O)CC(OC4CCC5(C)C(CCC6C5CC(O)C5(C)C(C7=CC(=O)OC7)CCC65O)C4)OC3C)OC2C)CC(O)C1O (stereo unspecified) | active
11 | CC(CCC(=O)O)C1CCC2C3CCC4CCCCC4(C)C3CCC12C (stereo unspecified) | inactive
12 | C=CCNC(=O)[C@H]1[C@@H]2C(=O)O[C@@H](c3ccccc3)[C@@H](c3ccccc3)N2[C@@H](c2ccc(OCCO)cc2)[C@]12C(=O)N(C(=O)OCCOC)c1ccc(C#CC3(O)CCCCCC3)cc12 | inactive
13 | CC(C)CC#Cc1ccc2c(c1)O[C@@H](CN(C)C(=O)C1CCOCC1)[C@@H](C)CN([C@H](C)CO)S2(=O)=O | inactive
14 | Cc1ccc(S(=O)(=O)N(C)C[C@@H]2Oc3ccc(NC(=O)C4CC4)cc3CC(=O)N([C@@H](C)CO)C[C@@H]2C)cc1 | active
15 | O=C(C[C@@H]1CC=CC[C@H](NC(=O)OCC2c3ccccc3-c3ccccc32)C(=O)O[C@H](c2ccccc2)CNC1=O)N[C@@H](CO)Cc1ccccc1 | inactive
16 | CCC(CCC(C)C1CCC2C3CCC4CC(O)CCC4(C)C3CCC12C)C(C)C (stereo unspecified) | inactive
17 | Cc1ccccc1-c1ccc2c(c1)O[C@@H](CN(C)C(=O)Nc1ccc(C(F)(F)F)cc1)[C@H](C)CN([C@H](C)CO)S2(=O)=O | inactive
18 | C=CC[C@@H](CC(=O)N[C@H](CO)Cc1ccccc1)C(=O)NC[C@H](OC(=O)[C@@H](CC=C)Cc1ccc(F)cc1)c1ccccc1 | active
19 | NC(=O)N[C@@H]1CC(=O)N(c2ccccc2)C1 | inactive
20 | CC(C)CN1C[C@@H]2CCNCC[C@H]2S1(=O)=O | inactive
21 | COC(=O)c1ccc(O)c(O)c1 | inactive
22 | Cc1ccc(S(=O)(=O)Nc2ccc3c(c2)C(=O)N([C@H](C)CO)C[C@H](C)[C@@H](CN(C)C(=O)Nc2ccccc2)OCCCC[C@H](C)O3)cc1 | inactive
23 | C[C@H]1CN([C@@H](C)CO)C(=O)Cc2cc(NC(=O)Nc3ccc4c(c3)OCO4)ccc2O[C@@H]1CN(C)Cc1ccc(Oc2ccccc2)cc1 | inactive

Row | SMILES | cytotoxicity call
24 | COc1ccc(S(=O)(=O)N(C)C[C@@H]2OCCCC[C@H](C)Oc3ccc(NC(=O)Nc4c(C)noc4C)cc3C(=O)N([C@@H](C)CO)C[C@@H]2C)cc1 | inactive
25 | NCCCCCCNC(=O)[C@H]1C[C@H]2C(=O)N[C@@H](CCCCN)C(=O)N2[C@H]1c1ccc(O)cc1 | inactive
26 | C[C@H](CO)N1C[C@H](C)[C@@H](CN(C)S(=O)(=O)c2ccccc2)OCCCC[C@H](C)Oc2ccc(NC(=O)Nc3ccc(F)cc3)cc2C1=O | inactive
27 | C[C@H]1CN([C@@H](C)CO)C(=O)c2cccc(NC(=O)Nc3ccc4c(c3)OCO4)c2O[C@@H]1CN(C)Cc1ccc(-c2ccccc2)cc1 | inactive
28 | CCCCCCCCCC(=O)N[C@H]1[C@H](Oc2c3cc4cc2Oc2ccc(cc2Cl)[C@@H](O[C@@H]2O[C@H](CO)[C@@H](O)[C@H](O)[C@H]2NC(C)=O)[C@@H]2NC(=O)[C@H](NC(=O)[C@@H]4NC(=O)[C@H]4NC(=O)[C@@H](Cc5ccc(c(Cl)c5)O3)NC(=O)[C@@H](N)c3ccc(O)c(c3)Oc3cc(O)cc4c3)c3ccc(O)c(c3)-c3c(O[C@H]4O[C@H](CO)[C@@H](O)[C@H](O)[C@@H]4O)cc(O)cc3[C@H](C(=O)O)NC2=O)O[C@H](CO)[C@@H](O)[C@@H]1O | inactive
29 | COc1ccc(S(=O)(=O)Nc2ccc3c(c2)CC(=O)N([C@@H](C)CO)C[C@H](C)[C@@H](CN(C)Cc2ccc(-c4ccccc4)cc2)O3)cc1 | inactive
30 | O=C(C[C@H]1C=C[C@H](NS(=O)(=O)c2ccccc2)[C@@H](CO)O1)NCc1ccncn1 | inactive
31 | C=C1CCC2C(C)(CO)C(O)CCC2(C)C1CC=C1C(=O)OCC1O (stereo unspecified) | active
32 | COC1=CC(C)C2CC3OC(=O)CC4C(C)=C(OC)C(=O)C(C2(C)C1=O)C34C (stereo unspecified) | inactive
33 | Cc1cccc(CN(C)C[C@@H]2Oc3ncc(-c4cccc(C(F)(F)F)c4)cc3C(=O)N([C@H](C)CO)C[C@@H]2C)c1 | inactive
34 | C[N+](C)(C)CCCCNC(=O)[C@H]1C[C@H]2C(=O)N3CCC[C@H]3C(=O)N2[C@H]1c1cccc(OCCO)c1 | active
35 | CC(C)(C)S(=O)N1Cc2cc(C(=O)N[C@@H]3CCN(Cc4ccccc4)C3)nc(-c3cccc(C#CCC4CCCC4)c3)c2[C@@H]1CCO (stereo partly specified) | inactive
36 | C[C@@H]1CN([C@@H](C)CO)C(=O)c2cc(NS(=O)(=O)c3cn(C)cn3)ccc2O[C@@H]1CN(C)CC1CC1 | inactive
37 | Cc1ccc(N(c2ccc(C)cc2)c2cccnc2)cc1 | inactive
38 | COCCOC(=O)N1C(=O)[C@@]2(c3cc(C#Cc4ccc(OC)cc4)ccc31)[C@H](c1ccc(OCCO)cc1)N1[C@H](c3ccccc3)[C@H](c3ccccc3)OC(=O)[C@H]1[C@@H]2C(=O)NC[C@H](O)c1ccccc1 | inactive
39 | C[C@@H]1CN([C@@H](C)CO)C(=O)Cc2cc(NC(=O)Nc3cccc4ccccc34)ccc2O[C@@H]1CN(C)Cc1ccc(Oc2ccccc2)cc1 | inactive
40 | CCN1CCCC[C@@H]1C(=O)O | inactive
41 | C[C@@H]1CN([C@H](C)CO)C(=O)c2cc(NC(=O)CCCN(C)C)ccc2O[C@@H]1CN(C)S(=O)(=O)c1ccccc1 | inactive
42 | C[C@@H]1CCCCO[C@@H](CN(C)Cc2ccc(Cl)c(Cl)c2)[C@H](C)CN([C@@H](C)CO)C(=O)c2cc(NC(=O)Nc3ccccc3)ccc2O1 | inactive
43 | CC=C(C)C(=O)O[C@H]1[C@H](OC(C)=O)[C@]2(CO)[C@H](O)C[C@]3(C)C(=CC[C@@H]4[C@@]5(C)CC[C@H](O[C@@H]6O[C@H](C(=O)O)[C@@H](O[C@@H]7O[C@H](CO)[C@@H](O)[C@H](O)[C@H]7O)[C@H](O)[C@H]6O[C@@H]6O[C@H](CO)[C@@H](O)[C@H](O)[C@H]6O)[C@](C)(CO)[C@@H]5CC[C@]43C)[C@@H]2CC1(C)C | active
44 | Cc1noc(C)c1S(=O)(=O)Nc1cccc2c1O[C@H](CN(C)S(=O)(=O)c1ccc(Cl)cc1)[C@H](C)CN([C@H](C)CO)C2=O | inactive
45 | Cc1ccc2nc(SCc3ccc4ccccc4c3)[nH]c2c1 | active
46 | CC(=O)N(O)CCCCCNC(=O)CCC(=O)N(O)CCCCCNC(=O)CCC(=O)N(O)CCCCCN.CS(=O)(=O)O | active
